EWS-Fli block – inhibitors of EWS/Fli oncoprotein transcriptional activity; A673 NR0B1-luciferase reporter, viability-normalised; inhibition, % at 12.6 µM; actives 0.67% (n = 350,000); AID 651661;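 active = mean inhibition of at least 50% after viability correction, with every replicate also passing that limit; inconclusive = mean reaches 50% but only one of two replicates passes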;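 also: firefly luciferase signal divided by Alamar Blue viability fluorescence both relative to DMSO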
Peg3 promoter – Peg3 promoter activity inhibition. HeLa PEG-Prom luciferase reporter, luminescence, overnight. actives 1.7% (n = 360,000). AID 588405. inhibition, % at 20 µM;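 active = inhibition of at least 50% at 20 µM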
TRPM1 prom inh – reduces MITF-dependent TRPM1 promoter luciferase signal. SK-MEL-5 TRPM1 promoter luciferase, 24 h. inhibition, % at 12.5 µM. actives 0.83% (n = 330,000). AID 488899;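 active = mean inhibition across replicates of 60% or more, whatever share of single replicates reaches that level; inconclusive = some that reach 60%, reason not given; inactive = mean inhibition across replicates below 60%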
PAX8 reporter – PAX8 transcriptional activity inhibition; RMG-I TPO-luciferase reporter, SteadyGlo, 24 h; inhibition, % at 12.6 µM; actives 1.2% (n = 360,000); AID 652154;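 active = mean replicate inhibition at least 60% with every replicate also reaching 60%; inconclusive = only one of the two criteria is met; inactive = mean below 60% and not all replicates reaching 60%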;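 also: luciferase light reporting Pax8 driven TPO promoter activity; plate controls were median of neutral control wells for no effect and mitoxantrone controls for full effect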
Shn3 3UTR inh – reduces Shn3 3'UTR luciferase signal in osteoblasts; Clone20 osteoblast Shn3 3'UTR firefly luciferase, 24 h; inhibition, % at 12.5 µM; actives 0.52% (n = 360,000); AID 588674;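 active = mean inhibition of at least 75% with every replicate also reaching 75%; inconclusive = mean inhibition at least 75% but some replicate below; inactive = mean inhibition below 75%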;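 also: 0% = median of neutral control wells and 100% = pilot-screen positive control compound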
ABHD5 PLIN5 PPI – inhibitors of human ABHD5-perilipin-5 interaction. AID 602281. Q00G26+Q8WTS1. inhibition, % at 4 µM. actives 0.78% (n = 360,000). Split G. princeps luciferase complementation, luminescence, 4 h;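 active = inhibition above the mean inhibition across every tested compound plus 3 SD, cut at about 22% in these data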;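 also: 0% = DMSO only wells and the 100% control is not disclosed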
Target sequence (Q00G26 whole entry, looked up): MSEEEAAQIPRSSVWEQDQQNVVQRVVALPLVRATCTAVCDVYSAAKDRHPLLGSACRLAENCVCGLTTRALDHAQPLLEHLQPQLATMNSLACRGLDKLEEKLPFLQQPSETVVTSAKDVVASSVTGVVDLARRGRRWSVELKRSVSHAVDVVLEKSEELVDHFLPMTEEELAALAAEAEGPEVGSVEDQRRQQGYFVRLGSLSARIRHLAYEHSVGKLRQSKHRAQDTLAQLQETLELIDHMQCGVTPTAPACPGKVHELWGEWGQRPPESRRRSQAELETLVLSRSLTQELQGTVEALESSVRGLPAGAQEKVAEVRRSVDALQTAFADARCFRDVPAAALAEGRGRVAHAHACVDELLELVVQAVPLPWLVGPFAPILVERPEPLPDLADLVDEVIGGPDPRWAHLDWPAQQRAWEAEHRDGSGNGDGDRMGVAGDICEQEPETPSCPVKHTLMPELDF
Target sequence (Q8WTS1 whole entry, looked up): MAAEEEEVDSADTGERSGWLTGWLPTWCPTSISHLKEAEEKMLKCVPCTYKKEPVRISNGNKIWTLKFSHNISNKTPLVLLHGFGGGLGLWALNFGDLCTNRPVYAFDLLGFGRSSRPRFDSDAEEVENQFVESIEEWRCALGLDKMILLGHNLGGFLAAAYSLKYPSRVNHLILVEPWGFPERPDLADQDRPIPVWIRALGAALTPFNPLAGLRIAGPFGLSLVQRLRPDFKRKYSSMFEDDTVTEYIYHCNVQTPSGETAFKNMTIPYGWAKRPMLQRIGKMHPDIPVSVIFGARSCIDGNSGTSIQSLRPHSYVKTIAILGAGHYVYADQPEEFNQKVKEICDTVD
The depositor's hits bear a star; u = inconclusive; x = no result given. A selection: hits, their analogues and other compounds. The true share with any hit is near 3%.

SMILES | EWS-Fli block | Peg3 promoter | TRPM1 prom inh | PAX8 reporter | Shn3 3UTR inh | ABHD5 PLIN5 PPI
Clc1ccc2c(NNc3ccccc3Cl)ccnc2c1 | x | -17.6 | 5.5 | x | -15.4 | 1.1
O=C(OCC(=O)N1CCc2ccccc2C1)c1ccc(Cl)c([N+](=O)[O-])c1 | 11.4 | 98.8* | 11.0 | 11.6 | 12.1 | -2.8
C=CCNC1=C(Cl)C(=O)c2ccccc2C1=O | 9.1 | -1.1 | 63.3* | 13.6 | 5.4 | -9.1
O=C(O)c1cccc(NC(=S)N/N=C/c2cccc(O)c2)c1 | 30.9 | -5.1 | 10.6 | 23.1 | -2.8 | -4.8
O=C(Nc1cccc(NC(=O)c2ccccc2Cl)c1)c1ccc([N+](=O)[O-])o1 | 38.0 | 97.7* | 76.8* | 98.2* | 44.6 | -9.6
CCCNC(=O)Nc1ccc2c(c1)C(=O)N(C)[C@@H]1CC[C@H](CC(=O)OC)O[C@H]1CO2 | -3.2 | x | x | -6.3 | x | x
O=C(N[C@H]1CC[C@@H](CCNS(=O)(=O)c2ccc(Cl)cc2)O[C@@H]1CO)c1cccnc1 | -4.8 | x | x | -16.2 | x | x
CCOC(=O)c1nnn(-c2ccc([N+](=O)[O-])cc2[N+](=O)[O-])c1C | -0.5 | 11.3 | 77.2* | 29.8 | -23.0 | 2.1
COc1ccc(NC(=O)Nc2ccc3c(c2)C(=O)N([C@@H](C)CO)C[C@H](C)[C@@H](CN(C)S(=O)(=O)c2ccc(F)cc2)OCCCC[C@@H](C)O3)cc1 | -7.6 | x | x | 13.8 | x | x
Cc1cc(N)c2cc(NC(=O)/C=C/c3ccccc3Cl)ccc2n1 | x | 103.8* | 99.9* | x | x | 10.1
C/C=C/c1ccc([C@H]2[C@@H](CO)N(C(C)=O)C23CN(S(C)(=O)=O)C3)cc1 | 1.2 | x | x | -3.4 | x | x
Cc1ccc(/C=C2/SC(=S)N(CCCC(=O)Nc3ccc(O)cc3)C2=O)cc1 | 49.5 | -61.8 | 44.0 | 80.9* | 12.9 | 7.5
N#C[C@H]1[C@H](c2ccc(C3=CCCC3)cc2)[C@@H](CO)N1C(=O)C1CCOCC1 | 4.6 | x | x | -4.4 | x | x
O=C(C[C@@H]1C=C[C@H](NC(=O)Nc2ccc(C(F)(F)F)cc2)[C@H](CO)O1)NCCN1CCCC1 | -10.3 | x | x | 75.2* | x | x
COc1cc(OC)c(NC(=O)c2ccccc2F)cc1Cl | -8.1 | -55.6 | -3.7 | -10.3 | -9.7 | 1.9
COc1ccc2c3c([nH]c2c1)[C@@H](CO)NCC31CN(C(=O)C2CCCC2)C1 | -9.5 | x | x | -6.0 | x | x
O=C(C[C@H]1C[C@H]2c3cc(NS(=O)(=O)c4ccc(F)cc4)ccc3O[C@H]2[C@H](CO)O1)NCc1ccccc1 | -3.3 | x | x | 29.9 | x | x
C[C@@H]1CN([C@@H](C)CO)C(=O)c2ccccc2-c2ccccc2CO[C@@H]1CN(C)S(=O)(=O)CC(F)(F)F | -9.1 | x | x | -12.4 | x | x
N#Cc1ccc(-c2ccc(C3[C@@H]4CN(C(=O)C5CC5)C[C@H]3N4)cc2)cc1 (stereo not given in full) | -10.5 | x | x | 98.4* | x | x
CCOC(=O)c1sc(Nc2nc3cc4c(cc3s2)OCO4)cc1C | x | -210.2 | -29.7 | -11.0 | 23.3 | 2.1
O=C(CC1CC1)N1CC2(C1)[C@H](c1ccccc1)[C@H](CO)N2C(=O)c1cccnc1 | 5.9 | x | x | 10.4 | x | x
COc1ccc(-n2c(-c3ccc(Br)cc3)c[n+]3c2SC(C)C3)cc1 (stereo not given) | 24.6 | 0.2 | 51.1 | 73.7* | 52.5 | -0.9
CC[C@@]1(c2ccccc2)C(=O)N(C(=O)OC)N1C(=O)OC | 3.8 | 11.7 | 27.1 | 19.6 | 3.6 | -3.2
c1ccn2cc(-c3ccc4c(c3)OCCO4)nc2c1 | 54.1* | -29.2 | 34.1 | 55.9 | -3.2 | -2.3
CCOC(=O)c1c(N)sc2c(OCC)c(Br)ccc12 | -28.8 | -43.1 | -6.7 | x | -17.7 | -6.9
SMILES | EWS-Fli block | Peg3 promoter | TRPM1 prom inh | PAX8 reporter | Shn3 3UTR inh | ABHD5 PLIN5 PPI
O=c1c2ccccc2ncn1-c1ccc(Cl)cc1 | -38.0 | -58.9 | -22.3 | -27.7 | -8.3 | -4.8
Cc1ccc2[nH]c3c(N4CCN(Cc5ccccc5)CC4)ncnc3c2c1 | x | 42.5 | 30.4 | x | 90.2* | 4.8
C[C@H](CO)N1C[C@H](C)[C@@H](CN(C)Cc2cncnc2)Oc2ncc(/C=C/c3ccccc3)cc2C1=O | -8.0 | x | x | x | x | x
C[C@@H]1CN([C@@H](C)CO)C(=O)c2cc(NC(=O)Cc3ccccc3)ccc2O[C@@H]1CN(C)S(=O)(=O)c1cccs1 | 12.3 | x | x | x | x | x
COc1cc(-c2noc(C)c2C#Cc2ccc(N)cc2)cc(OC)c1OC | u | -66.5 | 20.2 | 75.5* | -5.3 | -5.4
COc1ccc(NC(=O)C[C@H]2C(=O)N(c3ccc(OC)cc3)C[C@@H]2C)cc1 | 0.3 | -0.8 | x | 100.8* | -7.3 | 8.1
COc1cccc(NC(=O)C2(C)CCN2Cc2cccc(OC)c2F)c1 (stereo not given) | 12.2 | 7.3 | x | -13.0 | 16.8 | 4.3
Cc1noc(C)c1S(=O)(=O)N(C)C[C@@H]1Oc2ccc(NC(=O)NC(C)C)cc2CC(=O)N([C@H](C)CO)C[C@H]1C | -6.7 | x | x | 1.9 | x | x
OCCCNc1c2ccccc2nc2ccccc12 | 19.5 | 103.6* | 83.0* | 32.8 | -16.1 | 3.0
CCN(CC)c1ccc(S(=O)(=O)N2CCOCC2)cc1NC(=O)c1cc(=O)c2ccccc2o1 | 13.7 | 61.7* | 9.4 | -5.9 | 36.8 | -5.0
CN(C)C(=O)c1cccc(-c2ccc([C@H]3[C@@H](CO)N4CCCCN(C(=O)C5CCCC5)C[C@H]34)cc2)c1 | -10.5 | x | x | 10.8 | x | x
CCn1cc(C(=O)NCc2cccc(F)c2)c(=O)c2cc(F)c(N3CCN(C(=O)c4ccco4)CC3)cc21 | x | 54.5* | 31.7 | x | 62.9 | 15.6
COc1ccc(N(C(=O)c2snc(C(N)=O)c2N)C(C(=O)NC2CCCC2)c2cccs2)cc1OC (stereo not given) | 8.4 | 17.1 | -8.6 | 12.2 | 2.0 | 3.8
COc1ccccc1/C=C/C(C)=O | x | 7.9 | 1.8 | -9.2 | -15.6 | 9.8
O=C(Nc1ccccc1-c1ccccc1)c1ccc(Cl)c([N+](=O)[O-])c1 | x | 94.0* | 9.9 | 41.1 | 12.1 | -2.3
COc1cc(/C=C2\C(=O)ON=C2c2ccccc2)cc(Br)c1O | 11.9 | 51.3* | 25.0 | 36.3 | 3.4 | 6.1
Cc1ccc2c(c1)[C@H]1[C@H](CO2)[C@H](c2ccccc2)[C@]2(C)C(=O)Nc3cc(F)ccc3C(=O)N12 | 61.1* | 68.2* | 23.4 | 11.0 | 37.8 | -10.1
COCCNC(=O)C[C@@H]1C[C@@H]2c3cc(NC(=O)Nc4ccccc4F)ccc3O[C@@H]2[C@@H](CO)O1 | -2.5 | x | x | 1.7 | x | x
CC(C)N(C(=O)N1CCN(c2ccnc3cc(Cl)ccc23)CC1)C(C)C | 7.0 | 54.3* | 4.0 | 17.0 | 20.5 | 6.6
COc1ccc(-c2cnc3c(c2)C(=O)N([C@H](C)CO)C[C@H](C)[C@H](CN(C)C(=O)CN(C)C)O3)cc1 | -14.4 | x | x | x | x | x
Cc1ccc2c(C)nc(Nc3nc(CSc4nnnn4-c4ccccc4)cc(=O)[nH]3)nc2c1 | x | 52.6* | 29.3 | x | -17.7 | -0.3
O=C(C[C@@H]1C=C[C@H](NC(=O)NC2CCCCC2)[C@H](CO)O1)NCc1ccc(Cl)cc1 | -3.4 | x | x | 8.4 | x | x
COc1cc(/C=C2/SC(=S)N(CCC(=O)N3CCN(C)CC3)C2=O)cc(OC)c1OC | -5.9 | 53.0* | x | -5.3 | -47.5 | -11.5
